In PubChem BioAssay AID485346 (Sanford-Burnham Center for Chemical Genomics, 2010) one finds inhibition data, which are given here for 57 compounds.

The structures appear in SMILES notation. The campaign covered roughly 330,000 compounds. About 10,000 (3%) were called active. This is one part of a sample in which actives are shown more often than they occur.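 Rule for the calls: active = inhibition of at least 50% at 8 µM in the primary screen; inactive = the rest.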

This assay deals with Protein Mdm4 (Homo sapiens) + E3 ubiquitin-protein ligase Mdm2 (Homo sapiens) (UniProt O15151+Q00987). Kind of assay: inhibitors of human Mdm2-MdmX association, primary screen, cell-based, luminescence, split luciferase, SaOS-2, uHTS (AID 485346). Particulars: SaOS-2 split-luciferase Mdm2/MdmX complementation, at 8 µM, active compounds read high.
Sequence of Protein Mdm4 (Homo sapiens) + E3 ubiquitin-protein ligase Mdm2 (Homo sapiens) (O15151 whole entry, looked up): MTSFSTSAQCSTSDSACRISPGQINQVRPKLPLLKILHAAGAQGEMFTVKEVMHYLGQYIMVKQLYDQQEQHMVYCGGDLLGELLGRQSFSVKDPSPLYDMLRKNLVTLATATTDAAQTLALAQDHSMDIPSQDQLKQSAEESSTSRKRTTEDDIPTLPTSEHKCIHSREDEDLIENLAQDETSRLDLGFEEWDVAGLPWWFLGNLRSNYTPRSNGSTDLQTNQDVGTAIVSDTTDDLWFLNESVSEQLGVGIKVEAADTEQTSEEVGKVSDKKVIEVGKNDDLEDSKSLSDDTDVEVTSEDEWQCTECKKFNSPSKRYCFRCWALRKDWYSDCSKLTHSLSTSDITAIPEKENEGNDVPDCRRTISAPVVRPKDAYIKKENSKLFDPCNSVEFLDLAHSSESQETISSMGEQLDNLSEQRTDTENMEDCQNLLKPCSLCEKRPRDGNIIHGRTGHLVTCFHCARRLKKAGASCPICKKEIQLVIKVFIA
Sequence of Protein Mdm4 (Homo sapiens) + E3 ubiquitin-protein ligase Mdm2 (Homo sapiens) (Q00987 whole entry, looked up): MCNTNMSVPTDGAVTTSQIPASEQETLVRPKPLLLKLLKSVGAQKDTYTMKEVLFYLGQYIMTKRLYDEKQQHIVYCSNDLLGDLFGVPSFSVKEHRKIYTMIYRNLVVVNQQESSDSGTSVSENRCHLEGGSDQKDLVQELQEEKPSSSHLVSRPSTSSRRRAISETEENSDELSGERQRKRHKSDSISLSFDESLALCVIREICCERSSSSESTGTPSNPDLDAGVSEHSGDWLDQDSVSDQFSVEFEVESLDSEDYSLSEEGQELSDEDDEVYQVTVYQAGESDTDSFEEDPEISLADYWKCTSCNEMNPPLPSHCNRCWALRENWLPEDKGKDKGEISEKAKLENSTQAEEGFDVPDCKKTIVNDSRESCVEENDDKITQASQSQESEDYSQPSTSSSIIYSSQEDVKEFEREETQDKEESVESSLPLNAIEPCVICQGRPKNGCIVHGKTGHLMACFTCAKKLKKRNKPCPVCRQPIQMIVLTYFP
In general, inhibition refers to the drop in the measured response relative to a control, in per cent. With `O=C(NNC1CC(=O)N(c2cccc(Cl)c2)C1=O)c1cccnc1` (configuration not stated), the inhibition is 14.9% (inactive).
`COc1cc(NS(=O)(=O)c2ccc3ccccc3c2)c2ncccc2c1`: the inhibition is 94.8% (active).
As for `O=S(=O)(c1cccs1)N1CCN(CCOc2ccccc2)CC1`, the inhibition was 14.3% (inactive).
With `C=CCn1c(-c2ccc(Cl)cc2)ccc(C#N)c1=O`, the inhibition was 1.15% (inactive).
For `COc1cc2c(cc1OC)C(C)N(S(=O)(=O)c1cnc(Cl)c(Cl)c1)CC2` (configuration not stated), the inhibition was 80.7% (active).
For `COc1cc(C2CC(=O)Oc3cc(OC)c(OC)c(OC)c32)cc(OC)c1OC` (configuration not stated), the inhibition was -1.07% (inactive).
Turning to `O=C(Nc1cc(S(=O)(=O)Nc2ccc(Cl)cc2)ccc1O)c1ccc(F)cc1F`, the inhibition is 6.95% (inactive).
With `CC1CN(C(=O)CCC(=O)NC2CCN(Cc3ccccc3)CC2)c2ccccc2O1` (configuration not stated), the inhibition is 22.7% (inactive).
Turning to `C=CCn1c(C23CC4CC(CC(C4)C2)C3)n[nH]c1=S`, the inhibition is 9.22% (inactive).
Take `Cc1ccc(CNC(=O)C2CCN(S(=O)(=O)c3ccc4nc5c(c(C(=O)O)c4c3)CC(C)CC5)CC2)cc1` (configuration not stated): the inhibition was 6.94% (inactive).
In the case of `Cc1ccc2c(c1)N(CC(=O)N(Cc1ccccn1)Cc1ccco1)C(=O)C(C(C)C)O2` (configuration not stated), the inhibition is 2.25% (inactive).
On to `O=C(C1CCC(=O)N(C2CC2)C1)N1CCN(c2ccc(Cl)cc2)CC1` (configuration not stated), for which the inhibition is -4.59% (inactive).
Take `Cc1c(-c2ccccc2)cn2c1-c1ccc(C)n1CC2`: the inhibition was -3.59% (inactive).
The same measure for `CN(C)Cc1c(C(=O)N/N=C/c2ccccc2OCc2ccc(F)cc2)nnn1-c1nonc1N`: 14.6% (inactive).
For the compound `O=C(NC(=S)Nc1ccc(Cl)cc1Cl)C1CC1`, the inhibition was -39.2% (inactive).
As for `COc1ccccc1N1CCN(c2ncnc3sc(C)c(-c4ccccc4)c23)CC1`, the inhibition was 69.2% (active).
Then `COc1ccc(S(=O)(=O)N2CCN(CC(=O)NCC3(N4CCOCC4)CCCCC3)CC2)cc1`, with -0.077% (inactive); and `Cc1nonc1OCCn1nnnc1N`, with 6.95% (inactive).
As to `Cc1c(Cl)cccc1NC(=S)NCC(O)c1ccccc1` (configuration not stated), the inhibition is -14.3% (inactive).
For the compound `Cc1nnc(NC(=O)c2ccc3nccnc3c2)s1`, the inhibition is 6.88% (inactive).
On to `Cc1ccccc1NC(=O)NCC1CCN(Cc2cccc(Cl)c2)CC1`, for which the inhibition was 8.22% (inactive).
In the case of `CC1=CC(C)(C)Nc2ccc(OC(=O)C(Cc3ccccc3)N3C(=O)C4CCCCC4C3=O)cc21` (configuration not stated), the inhibition is 42.7% (inactive).
Consider `Cc1cc(N/N=C\c2ccc(Br)cc2)nc(-n2nc(C)cc2C)n1`, for which the inhibition was 35.8% (inactive).
As to `CC(=O)Nc1c2c(nn1-c1cccc(C)c1)CSC2`, the inhibition is 18% (inactive).
As to `COc1cccc(NC(=O)CCc2nnc3ccc(N4CCC(C)CC4)nn23)c1`, the inhibition was 6.23% (inactive).
Regarding `COc1ccc(CNC(=O)c2cc3c(=O)n4ccccc4nc3n(CC3CCCO3)c2=N)cc1` (configuration not stated), the inhibition was 22.4% (inactive).
The same measure for `COc1ccc(C/C(C)=N/NC(=O)c2ccncc2)cc1`: -14.9% (inactive); for `C=C(C)COc1ccc(-c2ncncc2-c2ccc(OC)cc2)c(O)c1`: 29.3% (inactive).
Then `CCc1nc2sc(C(=O)O)c(N)c2c2c1CCCC2`, with -3.57% (inactive); and `CCOC(=O)/C(=C\c1ccc([N+](=O)[O-])cc1)C(=O)c1cc(C(C)=O)c(Nc2ccccc2)s1`, with 99.3% (active); and `CC(OC(=O)CCCOc1ccccc1)C(=O)Nc1ccc(Cl)cn1` (configuration not stated), with 17.5% (inactive).
For the compound `COc1ccccc1N1CCN(/N=C/c2ccc(O)cc2O)CC1`, the inhibition is 16.1% (inactive).
Regarding `Cc1nnnn1/C(=C\c1ccccc1)C(=O)OCC(=O)N1CC2(C)CC1CC(C)(C)C2` (configuration not stated), the inhibition is 57.8% (active).
As for `O=C(Nc1nnc(-c2ccccc2)o1)c1cc(-c2cccs2)nc2ccccc12`, the inhibition is 51% (active).
Regarding `OC(CNC1CCCC1)COc1ccc(F)cc1` (configuration not stated), the inhibition is 7.59% (inactive).
Turning to `N=c1c2c(-c3ccccc3)c(-c3ccccc3)n(Cc3ccccc3)c2ncn1CCCO`, the inhibition is 57.2% (active).
For the compound `Cc1ccc(-c2ccc(=O)n(Cc3ccc(F)cc3Cl)n2)cc1`, the inhibition is -15.3% (inactive).
In the case of `O=C(O)c1ccccc1CSc1nc2ccccc2s1`, the inhibition is -21.2% (inactive).
As for `CN(C)/C=C(/C(=O)c1ccccc1Cl)S(C)(=O)=O`, the inhibition was -2.89% (inactive).
The same measure for `CCOc1ccc(C2c3[nH]c4ccccc4c3CCN2Cc2cn(CC)nc2C)cc1` (configuration not stated): 12.1% (inactive).
The same measure for `Cc1cc(CNC(=O)c2cccc([N+](=O)[O-])c2)c2ccccc2n1`: 57.9% (active); for `O=C(O)CS/C(=C\c1ccc(F)cc1)c1nc2ccccc2s1`: 21.7% (inactive); for `CC(=O)c1ccc(NC(=S)N(Cc2ccccc2)C(C)C2CC2)cc1` (configuration not stated): 29.9% (inactive).
Consider `CC(Nc1nc(N2CCN(CCO)CC2)nc2ccccc12)c1ccccc1` (configuration not stated), for which the inhibition is -4.68% (inactive).
Consider `CCn1c(/C=C/Nc2ccccc2)[n+](CC)c2ccc(C(=O)OCC(F)(F)F)cc21`, for which the inhibition was 50.7% (active).
Regarding `COc1cccc(CNC(=O)c2nnn(CC(=O)Nc3cc(Cl)ccc3C)c2N)c1`, the inhibition was 77.9% (active).
For the compound `CCCCCCCCn1c2c(c(=N)c3c1CCC3)CCCC2`, the inhibition was 87% (active).
`COc1ccc(N2CCC(CNC(=S)Nc3c(C)cccc3C)C2)cc1` (configuration not stated): the inhibition was 0.075% (inactive).
For the compound `COc1cc2c(cc1NC(=O)CN1CCN(S(=O)(=O)c3ccc(F)cc3)CC1)oc1ccccc12`, the inhibition is 49.9% (inactive).
Then `Cc1cccc(N2CCN(C(=O)c3cc4c(=O)[nH]c5ccccc5c4n3C)CC2)c1C`, with 40.5% (inactive); and `Cc1cc(C)n2nc(C(=O)Nc3cccc(S(=O)(=O)N4CCOCC4)c3)nc2n1`, with 7.78% (inactive); and `O=C(N/N=C/c1cccnc1)c1ccc(NC(=O)c2ccc(F)cc2)cc1`, with -2.66% (inactive).
Take `COc1cccc(CNC(=O)c2n[nH]c3ccccc23)c1`: the inhibition was -9.68% (inactive).
Turning to `c1ccc(CSc2ncnc3c2sc2nc(N4CCOCC4)c4c(c23)CCCC4)cc1`, the inhibition was 2.45% (inactive).
Regarding `Cc1ccsc1C(=O)OCC(=O)c1cc(C)n(CC2CCCO2)c1C` (configuration not stated), the inhibition is 94.1% (active).
Turning to `Cc1cc(=O)cc(C)n1-c1ccc(Cl)c(Cl)c1`, the inhibition was 15.1% (inactive).
In the case of `CC(=O)NCC(=O)N1CCC(n2nccc2NC(=O)CCCc2ccccc2)CC1`, the inhibition is -4.94% (inactive).
